{"source": "the OligoGym collection"}
{"biological_target": "TUBAL3", "assay": "pooled miR-30 sensor sort-seq; sequence = guide strand", "conditions": "shRNA"}
{"sequence": "TAAGGTACCAGGTTGGTCTGGA", "sensor-assay potency score (higher = more potent)": 0.512}
{"sequence": "TAGACCGAGAACTCCAGCTTAG", "sensor-assay potency score (higher = more potent)": -0.779}
{"sequence": "TTAAGAGAGACGTAAACCCTGA", "sensor-assay potency score (higher = more potent)": -0.309}
{"sequence": "TGCATTTTCCAGCTGATCCTGT", "sensor-assay potency score (higher = more potent)": -0.383}
{"sequence": "TAGTGTGGAACCTAGAGTCTTG", "sensor-assay potency score (higher = more potent)": -0.173}
{"sequence": "TTTGTCAGCAGAGACGATGGGG", "sensor-assay potency score (higher = more potent)": 0.442}
{"sequence": "TTCTCTGAGGTACCAGTGCAGA", "sensor-assay potency score (higher = more potent)": -1.43}
{"sequence": "TAACTTGACATTCATTTGCACC", "sensor-assay potency score (higher = more potent)": -1.19}
{"sequence": "ATTGTTGGCAGCATCCTCCTTT", "sensor-assay potency score (higher = more potent)": 0.0651}
{"biological_target": "TUBB2B", "assay": "pooled miR-30 sensor sort-seq; sequence = guide strand", "conditions": "shRNA"}
{"sequence": "TAGTAAACATTGATTCTCTCCA", "sensor-assay potency score (higher = more potent)": 0.0212}
{"sequence": "TAACCGAATCCATCGTGCCTGG", "sensor-assay potency score (higher = more potent)": -0.853}
{"sequence": "TAAACATTGATTCTCTCCAGCT", "sensor-assay potency score (higher = more potent)": -0.472}
{"sequence": "ATGCAGTAGGTTTCATCTGTGT", "sensor-assay potency score (higher = more potent)": -0.689}
{"sequence": "TTCATTGTAGTAAACATTGATT", "sensor-assay potency score (higher = more potent)": -0.873}
{"sequence": "TCCATGGTAACTGCCAGTGGGG", "sensor-assay potency score (higher = more potent)": -1.71}
{"sequence": "AACATTGATTCTCTCCAGCTGC", "sensor-assay potency score (higher = more potent)": -0.381}
{"sequence": "TCGTTGTCAATGCAGTAGGTTT", "sensor-assay potency score (higher = more potent)": -1.57}
{"sequence": "AACACGAAATTGTCTGGTCTGA", "sensor-assay potency score (higher = more potent)": -0.953}
{"sequence": "ATGCTCATCACTGATGACCTCC", "sensor-assay potency score (higher = more potent)": -0.227}
{"sequence": "GTAAACATTGATTCTCTCCAGC", "sensor-assay potency score (higher = more potent)": -1.79}
{"sequence": "TTCCACCAGCTGGTGGACCGAG", "sensor-assay potency score (higher = more potent)": -1.21}
{"biological_target": "TUBGCP5", "assay": "pooled miR-30 sensor sort-seq; sequence = guide strand", "conditions": "shRNA"}
{"sequence": "TAAACTATGAGGAAACTGGGAG", "sensor-assay potency score (higher = more potent)": 0.101}
{"sequence": "TTGATCTTGTTCTTCTAACGGT", "sensor-assay potency score (higher = more potent)": 0.145}
{"sequence": "ATCTCTTCCAACTAGCAGCTTT", "sensor-assay potency score (higher = more potent)": -0.582}
{"sequence": "TACAACTCTATACAGTATCTAC", "sensor-assay potency score (higher = more potent)": -0.752}
{"sequence": "TTTTTCTGCAGTACTAACCAGT", "sensor-assay potency score (higher = more potent)": -0.246}
{"sequence": "TATTGTAGTATCATTATTGATG", "sensor-assay potency score (higher = more potent)": -0.448}
{"sequence": "TTCTGTTTTGATCTTGTTCTTC", "sensor-assay potency score (higher = more potent)": 0.0443}
{"sequence": "TGGATCATGAACATCATCCAGT", "sensor-assay potency score (higher = more potent)": -0.749}
{"sequence": "TTTGTGGCTGTTGACATCCAAG", "sensor-assay potency score (higher = more potent)": -1.62}
{"sequence": "TTAATCTCTTCCAACTAGCAGC", "sensor-assay potency score (higher = more potent)": -0.324}
{"sequence": "TAACGGTGTCCTGTCTACCTGA", "sensor-assay potency score (higher = more potent)": -0.629}
{"sequence": "TAGATAGACGTGAACTATCTTC", "sensor-assay potency score (higher = more potent)": -0.283}
{"biological_target": "TULP4", "assay": "pooled miR-30 sensor sort-seq; sequence = guide strand", "conditions": "shRNA"}
{"sequence": "TTTTATAGATTACTGCACCGAG", "sensor-assay potency score (higher = more potent)": 0.0761}
{"sequence": "TAAATTAATATAGTCCATGGAA", "sensor-assay potency score (higher = more potent)": -0.711}
{"sequence": "AACATTGTAGAACTTGACCATG", "sensor-assay potency score (higher = more potent)": -1.37}
{"sequence": "TTCAAGCACACATCCACTGGGG", "sensor-assay potency score (higher = more potent)": 0.492}
{"sequence": "TTGTCTTATTCAACTTCTTTGA", "sensor-assay potency score (higher = more potent)": -0.83}
{"sequence": "TTCTTCTGCTCGGCTGTCCAGG", "sensor-assay potency score (higher = more potent)": -0.627}
{"sequence": "TTGTAGAACTTGACCATGGCAC", "sensor-assay potency score (higher = more potent)": 0.0563}
